Screening data deposited in PubChem BioAssay by National Center for Advancing Translational Sciences (NCATS).
B2AR arrestin: qHTS assay of beta-arrestin-biased ligands of beta2-adrenergic receptor; Beta-2 adrenergic receptor (Homo sapiens), P07550; beta-arrestin recruitment to beta2AR, cell-based reporter; Potency, µM (highest dose often 46.1 µM), without a hit: at the top dose activation, actives largely listed as activators; 330,000 tested, 0.02% active; AID 492947, 2010; active means well fitted activation curve with a large enough effect; inconclusive means small, poorly fitted or top-dose-only effect;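 further: potency means the concentration at half of the fitted maximal effect; 0% = DMSO controls and full agonism = EC100 isoproterenol or metaproterenol; nearly all actives have a fitted effect of over 65% in size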
Target sequence (P07550 whole entry, looked up): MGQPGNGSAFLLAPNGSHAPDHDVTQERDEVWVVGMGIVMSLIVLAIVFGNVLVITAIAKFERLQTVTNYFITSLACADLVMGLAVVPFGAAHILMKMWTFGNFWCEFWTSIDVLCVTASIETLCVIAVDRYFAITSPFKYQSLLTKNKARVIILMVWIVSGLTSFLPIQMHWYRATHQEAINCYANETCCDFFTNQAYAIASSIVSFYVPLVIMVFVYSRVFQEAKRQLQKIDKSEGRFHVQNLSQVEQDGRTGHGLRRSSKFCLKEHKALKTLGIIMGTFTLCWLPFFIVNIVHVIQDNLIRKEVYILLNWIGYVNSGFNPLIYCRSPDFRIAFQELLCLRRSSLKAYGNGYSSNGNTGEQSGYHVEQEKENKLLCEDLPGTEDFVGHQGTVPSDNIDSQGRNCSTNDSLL
D3 antag: qHTS of D3 Dopamine Receptor Antagonist: qHTS; D3R cells, DiscoveRx beta-arrestin luminescence, antagonist mode; hits give low values; max response, negative = inhibition, %; 360,000 tested, 2.5% active; in the data active means max response below about -50%; inconclusive means no clear call, values can overlap the other calls; further: on the % scale 0 is the no-effect control and ±100 the full control effect
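Cells plated overnight at 1500 cells/well, then exposed to library compounds with dopamine controls for 90 minutes at 37 degrees C. DiscoveRx reagent added for 30–60 minutes at room temperature; luminescence read, quantitative HTS format.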
Giardia kill: Small Molecules that selectively kill Giardia lamblia: qHTS; Giardia lamblia trophozoite viability; activity change, % at 7.66 µM, hits read low; 340,000 tested, 0.15% active; in the data active means activity change below about -80%; inconclusive means between about -30% and that limit;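 further: parasites exposed to compound for two days anaerobically before the ATP read; on the % scale 0 is the no-effect control and ±100 the full control effect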
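ATP-content bioluminescence gauges trophozoite survival. Cells (100/well) receive compound and incubate anaerobically for 48 hrs at 37 deg C; detection reagent follows for 15-30 min at room temperature.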
D3 ag: qHTS of D3 Dopamine Receptor Agonist: qHTS | D(3) dopamine receptor (Homo sapiens), P35462 | D3R DiscoveRx beta-arrestin cells, luminescence, 90 min | max activation, % | 410,000 tested, 0.58% active | AID 652048, 2013; in the data active means max activation above about 30%; further: 0% is about no effect
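Agonist mode: compounds and dopamine controls were applied to plated cells for 90 min at 37 degrees C after an overnight attachment at 1500 cells/well. Luminescent read-out followed 30 - 60 minutes at room temperature with DiscoveRx detection reagent.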
An asterisk follows results filed as active; ? = inconclusive; . = not tested or not shown; ! = a repeat was not active; [ ] = another dose, or the depositor's remark. Sampled rows, rich in hits. Any-hit rate of the full collection: about 2.8%.

SMILES	B2AR arrestin	D3 antag	Giardia kill	D3 ag
COC(=O)C(Cc1c[nH]c2ccccc12)NC(=O)CNC(C)=O (stereo not drawn)	-0.1%	-53.3*	-16.9	1.4
Cc1ccccc1CN1CCN(CC2CC2)CC1CCO (stereo not drawn)	0.0%	-82.3*	-9.0	-5.7
N#Cc1nc(COc2ccc(-c3ccccc3)cc2)oc1N1CCC(C(N)=O)CC1	.	.	3.4	.
Cc1cc2nc3c(=O)[nH]c(=O)nc-3n(C[C@H](O)[C@H](O)[C@H](O)COP(=O)(O)OP(=O)(O)OC[C@H]3O[C@@H](n4cnc5c(N)ncnc54)[C@H](O)[C@@H]3O)c2cc1C	.	.	.	-9.4
CC(=O)Nc1cccc(NC(=O)c2ccco2)c1	-0.4%	0.0	-17.0	-4.8
O=C(NCc1ccccc1F)c1cccc(NC(=O)N2CCSc3ncccc32)c1	.	.	.	0.5
CCN(CCCNC(=O)c1cc2c(Cl)nc3ccccc3c2s1)Cc1ccccc1	.	.	.	-15.7
COc1ccc(-c2coc3c(C(=O)N4CCN(C)CC4)cccc23)c(C)c1	.	-86.6*	.	-17.1
CCOc1ccc(-c2cc(C(=O)O)c3ccccc3n2)cc1	-0.3%	-7.8	-82.6*	5.9
Cc1ccc(CNC(=O)CSc2nc(=O)n(Cc3ccco3)c3c2CCC3)cc1	.	.	.	-3.2
Cc1ccc(S(=O)(=O)N/N=C\c2cc([N+](=O)[O-])ccc2Cl)cc1	0.1%	-63.4*	-2.4	-13.0
O=C1CCN(Cc2ccc(O)cc2)CCN1[C@H](CO)c1ccccc1	-1.1%	-6.6	29.2	8.8
CC(CCc1ccccc1)NC(=O)COC(=O)c1ccc([N+](=O)[O-])cc1 (stereo not drawn)	0.1%	6.4	-28.0	-8.0
CN1CCc2c(c3ccccc3n2C)C1	-0.3%	-72.9*	6.2	-2.9
CCOC(=O)c1cnc(-n2nc(C)cc2C)nc1NC	17.8µM*	?	-25.2	0.8
COc1ccc(-c2nc(-c3ccccc3)nc(N3CCN(C)CC3)c2C#N)cc1	-0.8%	-85.3*	3.7	-11.7
COc1ccc([C@]23Cc4cc(C#N)ccc4C(O2)C2=C(CC4(CCCCC4)OC2=O)O3)cc1	-0.3%[9.22 µM]	.	.	.
OC(CCCN1CCC(O)(c2ccc(Cl)cc2)CC1)c1ccc(F)cc1 (stereo not drawn)	-0.1%	-113.9*	6.0	-95.4
Cc1ccc(S(=O)(=O)N2CCOCC2)cc1C(=O)OCc1nnc(-c2ccccc2)o1	-2.8%	0.0	6.1	16.3
CCN(CC)S(=O)(=O)c1cc([N+](=O)[O-])ccc1NNC(=O)Nc1ccc(Cl)c(Cl)c1	-0.2%	-83.7*	1.8	-7.1
CCN(CC)S(=O)(=O)c1cc(NC(=O)CSc2nnc(N)s2)ccc1C	0.1%	-19.0	-5.6	-0.3
N#Cc1c(NC(=O)/C=C/c2ccco2)sc2c1CCCC2	-0.1%	-59.6*	5.9	-7.1
O=C(Cn1c2ncccc2c(=O)n1-c1ccccc1)NCc1ccccc1Cl	.	.	.	5.8
COc1ccc(OC)c(NC(=O)C2CCN(Cc3cnn(-c4ccccc4)c3-n3cccc3)CC2)c1	0.2%	-64.9*	-15.5	-9.5
O=C(CCC1N=C2c3ccccc3N=C(SCC(=O)Nc3ccc(F)cc3)N2C1=O)NCc1ccco1 (stereo not drawn)	.	.	.	-3.0
SMILES	B2AR arrestin	D3 antag	Giardia kill	D3 ag
O=C(CCN1CCN(c2ccc(Cl)cc2)CC1)Nc1ccccc1F	0.2%	-19.6	-15.7	6.3
S=c1[nH]nc(-c2ccco2)n1Cc1ccccc1	0.0%	-80.7*	-6.5	-2.3
CCC(=O)Oc1c(Sc2ccc(Cl)cc2)c(C)nn1C(C)(C)C	.	.	.	-13.1
COc1cccc(NC(=O)CCN2CCN(c3ccccc3F)CC2)c1	0.2%	?	?	39.3*
COc1cccc(CN2CCCN(S(=O)(=O)c3ccc(Br)cc3)CC2)c1	0.2%	-57.1*	11.1	0.0
Cc1ccc(-c2nnc(NC(=O)C3=COCCO3)o2)c(C)c1	0.1%	-29.7	-24.7	-14.6
COC(=O)Cc1cc(=O)n2[nH]c(C)nc2n1	-0.1%	1.8	-1.3	-2.7
CC(=O)NC(Cc1c[nH]c2ccccc12)C(=O)OCC(=O)Nc1cc(C)on1 (stereo not drawn)	0.0%	5.5	-10.6	0.1
COc1ccccc1C(=O)NC(=O)Nc1ccc(-n2nc(C(F)(F)F)cc2C(F)(F)F)cc1	.	.	.	-8.9
O=C(Nc1nc2cc3c(cc2s1)OCCO3)C1=COCCO1	-0.1%	-19.3	-86.3*	-5.7
O=C(C1=C[C@@H](c2csc3ccccc23)C[C@@H](OCc2ccc(CO)cc2)O1)N1CCN(Cc2ccc3c(c2)OCO3)CC1	0.4%	?	-2.7	-18.5
COc1ccc(-c2c(C)nn3c(N4CCN(c5cc(Cl)ccc5C)CC4)cc(C)nc23)cc1OC	.	.	.	-3.1
CC(=O)c1ccc(NC(=O)CN2C(=O)CCc3ccccc32)cc1	.	.	.	-0.4
CCCC1=C(C(=O)OCC)C(c2ccco2)C(C#N)=C(N)O1 (stereo not drawn)	4.1%	0.7	2.1	48.0*
COc1ccc(CC(C)N2CCN(Cc3ccccc3)CC2)c(OC)c1 (stereo not drawn)	0.0%	-84.2*	24.9	-39.5
CCN(CC)CCCNC(=O)c1cc2c(-c3cccc(OC)c3)nn(C)c2s1	-0.9%	-82.2*	6.6	-6.7
FC(F)(F)c1ccc(C2=Nc3ccccc3NC(c3cccs3)=N2)cc1	.	.	.	-3.2
COC(=O)C[C@H]1c2cc(F)cc(F)c2S(=O)(=O)N1C1CCN(Cc2ccccc2)CC1	.	-68.7*	4.3	-66.5
CCCCOc1ccc(CNC(=O)c2cnc3sc(N4CCOCC4)nn3c2=O)cc1	.	.	.	2.8
Cc1cc(C)cc(OCC2CNC(=O)O2)c1 (stereo not drawn)	.	14.2	.	83.5*!
CC(C)CN1CCN(Cc2ccc(Oc3ncccn3)cc2)CC1CCO (stereo not drawn)	-0.7%	-10.3	18.2	-13.9
Cc1nc2scc(-c3ccccc3)c2c(=O)n1N=C1C=CC(=O)C=C1	0.2%	-82.6*	-8.5	-18.3
Cc1sc2ncnc(N3CCC(C(=O)Nc4cc(Cl)ccc4Cl)CC3)c2c1C	0.0%	32.5	4.4	42.1*
Cn1c(C(=O)NCCN2CCN(Cc3ccccc3)CC2)cc2c(=O)n(C)c3ccccc3c21	0.0%	-93.1*	-6.2	-13.6
O=C(CC[C@H]1O[C@@H](n2ccc(=O)[nH]c2=O)[C@H](O)[C@@H]1O)N[C@H](Cc1ccccc1)C(=O)NCCCc1ccccc1	.	-6.2	.	-10.9
SMILES	B2AR arrestin	D3 antag	Giardia kill	D3 ag
Cc1cc(C(=O)N2CCN(Cc3ccc4c(c3)OCO4)CC2)cs1	-0.6%	-91.7*	1.4	-30.6
CC(C)(C)c1nc(CN2CCCCC2)cc(CN2CCCCC2)c1O	-1.0%	-72.1*	16.5	2.2
Cn1cccc1CNCc1ccccc1Cl	-0.3%	-64.0*	-14.6	-31.4
C[C@@H]1CN([C@@H](C)CO)S(=O)(=O)c2ccc(/C=C/c3ccccc3)cc2O[C@@H]1CN(C)Cc1ccc(C(=O)O)cc1	.	8.9	.	37.5*
Cc1cc(C)n(-c2ccc(C(=O)N3CCN(S(=O)(=O)c4ccc(Cl)cc4)CC3)cc2)n1	-0.4%	9.2	22.5	-2.0
COc1cccc(-c2nc(SCc3cc(=O)c4ccc(C)c(C)c4[nH]3)n[nH]2)c1	.	.	.	8.6
